Screening data: PubChem, National Center for Advancing Translational Sciences (NCATS)
Most compounds without a hit are left out; they make up all but 1.1% or so of the library.
HTT cytoprotect – Huntington cell model cytoprotection by ATP luminescence | PC12 HTT-Q103 induced, cytoprotection, ATP luminescence, 40 h | Potency, µM (doses to about 56.4 µM), for the others: cytoprotection (ATP increase), actives largely listed as activators | 230,000 tested, 0.14% active | AID 1471; further: potency means the concentration at half of the fitted maximal effect; % of control where 0% means no effect; nearly all actives have a fitted effect of over 45% in size
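Readout: ATPlite luminescence (ATP level). Model: stable PC12, inducible Htt exon1 Q103-GFP. Inducer: tebufenozide, 100 nM final. Compounds: dose series. No G418 in medium.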
MBNL1 CUG block – MBNL1-poly(CUG) RNA binding inhibition; 280,000 tested, 0.036% active; TR-FRET MBNL1-His/biotin-(CUG)12 binding, 665/545 ratio; Potency, µM (series often up to 57.5 µM), without a hit: at the top dose activity change, negative = inhibition, hits mostly inhibitors; AID 2675; active means well fitted inhibition curve with a large enough effect in the signal ratio, with a control signal flat, not every such curve was filed as active; inconclusive means small, poorly fitted or top-dose-only effect, or effect the other way, or a change in a side signal; inactive means no such curve, though single readings can be large or run the other way; the % refers to the signal ratio; further: potency means the concentration at half of the fitted maximal effect; on the % scale 0 is the no-effect control and ±100 the full control effect
Target sequence (Q9NR56 whole entry, looked up): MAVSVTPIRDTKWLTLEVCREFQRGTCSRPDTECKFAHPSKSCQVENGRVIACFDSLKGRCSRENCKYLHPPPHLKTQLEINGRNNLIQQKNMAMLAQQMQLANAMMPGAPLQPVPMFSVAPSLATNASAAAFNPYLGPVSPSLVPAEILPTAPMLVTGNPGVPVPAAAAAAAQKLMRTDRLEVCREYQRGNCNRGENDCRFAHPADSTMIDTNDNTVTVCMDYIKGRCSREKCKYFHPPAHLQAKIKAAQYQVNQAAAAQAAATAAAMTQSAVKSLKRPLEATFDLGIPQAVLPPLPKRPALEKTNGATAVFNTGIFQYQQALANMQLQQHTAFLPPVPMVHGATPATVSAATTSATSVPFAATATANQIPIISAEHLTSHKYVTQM
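MBNL1-His + Biotin-(CUG)12, cpd titration 92 nM–58 uM; Tb anti-His Ab 0.055 ng/ul, SA-XL665 5 nM (final); 60 min RT; ratiometric 665/545 nm, Ex 340 nm; normalized to buffer and full-complex controls.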
Lamin A splicing – modulators of lamin A splicing. HeLa LMNA splicing GFP/RFP minigene ratio, 48 h. Potency, µM (top dose mostly 46.1 µM), for inactives: at the top dose ratio change, negative = inhibition, usual class: inhibitors. 200,000 tested, 0.01% active. AID 1487; active means well fitted inhibition curve with a large enough effect in the signal ratio, with a control signal flat, not every such curve was filed as active; inconclusive means small, poorly fitted or top-dose-only effect, or effect the other way, or a change in a side signal; the % refers to the signal ratio; further: potency means the concentration at half of the fitted maximal effect; on the % scale 0 is the no-effect control and ±100 the full control effect
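S3 HeLa cells stably expressing lamin A-EGFP splicing minigene plus DsRed2, 600 cells/well, 48 h compound exposure at 37C. Laser-scanning cytometry; analysed as GFP (500-530 nm)/RFP (575-640 nm) total intensity ratio; 0.5% DMSO vehicle.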
CBFb RUNX1 block – CBF-beta/RUNX1 interaction disruption. Potency, µM (highest dose often 59.8 µM), for inactives: top-dose activity, negative = inhibition, actives largely listed as inhibitors. Q01196+Q13951. AlphaScreen CBFb-His/RUNX1-biotin binding, biochemical. 230,000 tested, under 10 active; further: % of control where 0% means no effect
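Room-temperature protein-protein interaction test with 30 nM each of His-tagged CBF-beta and biotinylated RUNX1, 15 min with compound, then 90 min with nickel plus streptavidin beads. Signal read in AlphaScreen mode.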
HTT aggregate – mutant huntingtin aggregation inhibition; PC12 HttQ103-GFP aggregates, Acumen cytometry, 40 h; Potency, µM (top dose mostly 46.1 µM), for inactives: top-dose activity change, negative = inhibition, hits mostly inhibitors; 220,000 tested, 1.1% active; AID 1688; further: potency means the concentration at half of the fitted maximal effect; on the % scale 0 is the no-effect control and ±100 the full control effect; nearly all actives have a fitted effect of over 60% in size
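Aggregate formation scored by laser-scanning cytometer (488 excitation, 500–530 emission) in lysed PC12 cells expressing Q103-GFP after 100 nM tebufenozide induction; library tested in dose series, with ATPLite reagent added in the multiplex.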
NPSR antagonist – neuropeptide S receptor (human) antagonism, cAMP | AID 1461 | CHO-NPSR cells, cAMP TR-FRET, antagonist mode | 220,000 tested, 1% active | Potency, µM (top dose mostly 38.3 µM), without a hit: at the top dose activity change, negative = inhibition, actives largely listed as inhibitors; further: potency means the concentration at half of the fitted maximal effect; on the % scale 0 is the no-effect control and ±100 the full control effect; nearly all actives have a fitted effect of over 50% in size
Target sequence (Q6W5P4 whole entry, looked up): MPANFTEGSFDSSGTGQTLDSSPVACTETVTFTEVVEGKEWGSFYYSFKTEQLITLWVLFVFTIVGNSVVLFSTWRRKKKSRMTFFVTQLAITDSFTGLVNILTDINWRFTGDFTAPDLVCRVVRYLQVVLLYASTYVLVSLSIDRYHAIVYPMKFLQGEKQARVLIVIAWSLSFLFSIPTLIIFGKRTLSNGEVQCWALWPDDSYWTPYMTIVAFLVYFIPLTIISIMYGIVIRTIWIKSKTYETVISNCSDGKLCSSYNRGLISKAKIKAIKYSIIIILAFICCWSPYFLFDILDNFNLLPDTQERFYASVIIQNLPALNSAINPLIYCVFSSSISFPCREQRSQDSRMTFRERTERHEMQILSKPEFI
MBNL1-CUG FRET – MBNL1-poly(CUG) RNA binding inhibition confirmed; shares compounds with MBNL1 CUG block; TR-FRET MBNL1-His / biotin-(CUG)12 binding, 60 min; Potency, µM (top dose mostly 57.6 µM), for inactives: top-dose activity change, negative = inhibition, hits mostly inhibitors; 140 tested, 50% active; AID 493199
MBNL1 AlphaScrn – blocks MBNL1 binding to (CUG)12 RNA in AlphaScreen | shares compounds with MBNL1 CUG block | Potency, µM (top dose mostly 57.7 µM), for the others: at the top dose activity, negative = inhibition, usual class: inhibitors | AlphaScreen MBNL1-His / biotin-(CUG)12 binding | 140 tested, 30% active | AID 493205
Menin-MLL HTRF – hit in HTRF counterscreen for MBNL1-poly(CUG) binding inhibitors | shares compounds with MBNL1 CUG block | His-Menin/biotin-MLL peptide TR-FRET counterscreen | Potency, µM (titrated, usually from 57.6 µM), for inactives: at the highest dose activity, negative = inhibition, hits mostly inhibitors | 120 tested, 20% active
* hit, by the source's call; ? = inconclusive; · = no result shown; [ ] = dose if it differs, or a comment. Unless noted, the call rests on the fitted dose curve; in most records, active means well fitted curve in the direction sought with a large enough effect; inconclusive means small, poorly fitted or top-dose-only effect, or another doubt; inactive means no such curve, though single readings can be large; an effect the other way counts as inactive or inconclusive.

SMILES	HTT cytoprotect	MBNL1 CUG block	Lamin A splicing	CBFb RUNX1 block	HTT aggregate	NPSR antagonist	MBNL1-CUG FRET	MBNL1 AlphaScrn	Menin-MLL HTRF
CC1(C)CCC2=C(O1)c1ccccc1C(=O)C2=O	-360%	?	?	?	·	?	?	20µM*	·
NCCCC[C@H](NC(=O)[C@H](CCCN=C(N)N)NC(=O)[C@H](CO)NC(=O)[C@H](CCCN=C(N)N)NC(=O)[C@@H](N)Cc1ccc(O)cc1)C(=O)N[C@@H](Cc1ccc(O)cc1)C(=O)N[C@@H](CO)C(=O)N[C@@H](CO)C(=O)N[C@@H](Cc1c[nH]c2ccccc12)C(=O)N[C@@H](Cc1ccc(O)cc1)C(=O)O	·	·	·	-20%	·	·	·	·	·
Cc1ccc(NC(=O)CSc2nccn2-c2ccccc2)cc1	·	·	-3%[46 µM]	·	·	·	·	·	·
CCOC(=O)N1CCN(c2ccc(O)cc2)CC1	-42%	-5%	13µM*	-3%	-10%	-12%[46.1 µM]	·	·	·
CCN(CC)c1ccc(NC2=C(Cl)C(=O)c3ccccc3C2=O)cc1	·	?	?	2%	?	13µM*	·	·	·
COc1cccc(OC)c1C1=Nn2c(nnc2-c2ccccc2C)SC1	·	·	·	-8%	·	·	·	·	·
O=C(Nc1cc(C(=O)Nc2ccc(S(=O)(=O)O)cc2S(=O)(=O)O)cc(C(=O)Nc2ccc(S(=O)(=O)O)cc2S(=O)(=O)O)c1)Nc1cc(C(=O)Nc2ccc(S(=O)(=O)O)cc2S(=O)(=O)O)cc(C(=O)Nc2ccc(S(=O)(=O)O)cc2S(=O)(=O)O)c1	?	·	?	1%	·	-11%[46.1 µM]	20µM*	28µM*	·
COCCNC(=O)CCC1CCN(Cc2ccc(-c3ccccc3)cc2)CC1	·	16µM*	·	·	·	·	6.5µM*	4%	8.2µM*
Nc1ccc2c(c1)C(=O)C(=O)c1ccccc1-2	-99%[10 µM]	?	?	-3%	0.79µM*	10µM*	?	6.5µM*	87%
COc1cc(NC(=O)CSc2nc3nc(C)c(Cc4ccccc4)c(C)n3n2)cc(OC)c1OC	·	·	11%[46 µM]	·	·	·	·	·	·
Cc1cc(N)c2cc(NC(=O)Nc3ccc4nc(C)cc(N)c4c3)ccc2n1	-67%	·	·	·	-41%	·	·	·	21µM*
COc1ccc(NC(=O)c2c(NCc3ccc(C)o3)sc3c2CCC(C)C3)cc1 (configuration not stated)	·	·	-27%[46 µM]	·	·	·	·	·	·
O=[N+]([O-])c1ccccc1-c1ccc(/C=N/n2cnnc2)o1	7%	?	?	-3%	11%	-11%[46.1 µM]	·	·	·
Cc1ccc(S(=O)(=O)Oc2ccccc2/C=N/N=C(N)N)cc1	-23%	18µM*	-27%[46 µM]	-12%	23%[9.22 µM]	-25%	16µM*	-27%	?
CCOC(=O)c1cc(-c2ccccc2)n(CCC(=O)Nc2ccc(Cl)c(C(F)(F)F)c2)c1C	·	·	-16%[46 µM]	·	·	·	·	·	·
CCOC(=O)CCCCC(=O)c1[nH]c(=O)[nH]c1CN1CCOCC1	0%	2.2µM*	10%	-14%	1%	-5%[46.1 µM]	4.1µM*	0.92µM*	16µM*
COc1ccc(N2CCN(CC(=O)Nc3ccc(-n4cnnn4)cc3)CC2)cc1	-19%[10 µM]	-7%	-1%	2%	1%	-2%[46.1 µM]	-1%	?	2%
CCC1(c2ccc(O)cc2)NC(=O)N(C)C1=O (configuration not stated)	·	·	·	11%	·	·	·	·	·
COC(=O)c1cccc(NC(=O)c2ccc[n+]([O-])c2)c1	·	40µM*	·	·	·	·	-24%	?	0%
CC(C)[C@H]1c2ccc(F)cc2CC[C@@]1(CCN(C)CCCc1nc2ccccc2[nH]1)OC(=O)C1CC1	-355%	·	·	8%	·	·	·	·	·
Cc1ccc(/C=c2/sc3n(c2=O)CCCN=3)o1	7%[10 µM]	35%	-4%	-21%	14%	-8%[46.1 µM]	?	-13%	35%
CCCn1c(NC(=O)c2ccccc2)nc2ccccc21	15%	0%	10%	3%	-18%	-11%[46.1 µM]	·	·	·
CCOC(=O)CCCCC(=O)c1[nH]c(=O)[nH]c1CSc1nc(C)cc(C)n1	-1%[10 µM]	32µM*	-4%	-13%	-5%	-9%[46.1 µM]	26µM*	4.1µM*	-22%
O=C(O)c1ccc2c3c(cccc13)C(=O)N(c1ccccc1)C2=O	20%	?	·	?	8%	0%	·	·	·
CCc1nnc(NC(=O)c2ccncc2)s1	-16%	-11%	5%	5%	-9%	-6%[46.1 µM]	·	·	·
O=C(CCO)c1ccc(O)cc1	8%[10 µM]	25µM*	·	·	-5%[9.22 µM]	-19%	?	?	0%
COc1ccc2c(c1)C(=O)[C@@H](OC(=O)NS(=O)(=O)c1ccc(F)cc1)[C@H](c1ccc(OC)c(Br)c1)O2	-41%	·	·	4%	·	·	·	·	·
